# Screening results (PubChem BioAssay)
# Vaccinia mCherry: qHTS for Stage-Specific Inhibitors of Vaccinia Orthopoxvirus: mCherry Reporter Primary qHTS; 0.63% of 310,000 active; Vaccinia virus mCherry reporter infection, fluorescence; Potency, µM (titrated, usually from 36.5 µM), for inactives: at the highest dose activity change, negative = inhibition, actives largely listed as inhibitors; AID 720579, 2013; calls by dose curve; tested in A549 cells; note: potency is the fitted concentration of half-maximal effect; nearly all actives have a fitted effect of over 35% in size
# VACV Venus inh: qHTS for Stage-Specific Inhibitors of Vaccinia Orthopoxvirus: Venus Reporter Primary qHTS | Vaccinia virus Venus reporter expression, fluorescence | Potency, µM (highest dose often 36.5 µM), inactives show at the highest dose activity change, negative = inhibition, most hits filed as inhibitors | 0.46% of 330,000 active | AID 720580, 2013; calls by dose curve; tested in A549 cells; note: potency is the fitted concentration of half-maximal effect; nearly all actives have a fitted effect of over 30% in size
# Marburg entry inh: qHTS for inhibitors of binding or entry into cells for Marburg Virus. Marburg virus pseudotyped entry inhibition, cell reporter. Potency, µM (titrated, usually from 37.8 µM), without a hit: top-dose activity change, negative = inhibition, usual class: inhibitors. 1.8% of 300,000 active. AID 540276, 2011; calls by dose curve; tested in HEK293 cells; note: potency is the fitted concentration of half-maximal effect
# HCMV antiviral: qHTS Assay for inhibitors of the human cytomegalovirus (HCMV). HFF cells, HCMV-luciferase reporter, 72 h; hits give low values. activity change, negative = inhibition, % at 57.5 µM. 4.5% of 410,000 active. AID 1259415, 2018; in the data active = activity change below about -60%; inconclusive = no clear call, values can overlap the other calls; inactive = above about -39%
#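 HFF cells seeded 16 h at 37C, treated with compounds, infected with luciferase-reporter HCMV at MOI 1 PFU/cell; luciferase read at 72 h post infection, normalized to buffer-only and Salinomycin controls.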
# HCV inhibitor: qHTS Assay for Inhibitors of Hepatitis C Virus (HCV); Huh7.5.1 HCVcc-Cre infection, luciferase reporter, 44 h; Potency, µM (titrated, usually from 41.8 µM), without a hit: at the highest dose activity change, negative = inhibition, most hits filed as inhibitors; 3.4% of 340,000 active; AID 651820, 2012; active = well fitted inhibition curve with a large enough effect; inconclusive = small, poorly fitted or top-dose-only effect, or another doubt; inactive = no such curve, though single readings can be large or run the other way; note: potency is the fitted concentration of half-maximal effect
#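 Cells seeded at 1,000/well and cultured 4 h, then compounds added followed by HCVcc-Cre virus (~0.5 moi). After 44 h further culture, luciferase substrate was added, plates held 15 min at room temperature, and luminescence read for 15 sec.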
# LASV entry inh: qHTS for Inhibitors of binding or entry into cells for Lassa Virus | Lassa virus pseudotype entry inhibition, cell reporter | Potency, µM (series often up to 37.9 µM), for inactives: at the top dose activity change, negative = inhibition, actives largely listed as inhibitors | 1.2% of 300,000 active; calls by dose curve; tested in HEK293 cells; note: potency is the fitted concentration of half-maximal effect; nearly all actives have a fitted effect of over 50% in size
# The depositor's hits bear a star; i = inactive; ? = inconclusive; . = no result given; ! = not confirmed by another sample; [ ] = remark or other dose. Shown are actives, neighbours in structure and some others; about 7.8% of the full set was active somewhere. % is set by controls: 0 for no effect and ±100 for the full control effect.
SMILES,Vaccinia mCherry,VACV Venus inh,Marburg entry inh,HCMV antiviral,HCV inhibitor,LASV entry inh
CCOc1ccc(CCNC(=O)COC(=O)/C=C/c2ccccc2)cc1OCC,-4%,-3%,-15%,-87*,-12%,11%
CNS(=O)(=O)c1cc(-c2nn3c(C)nnc3c3ccccc23)ccc1C,-20%,-20%,.,-62*,.,-16%[46.1 µM]
COc1cc(NC(=O)c2cc(-c3cc(F)ccc3OC(C)C)n[nH]2)cc(OC)c1OC,7%,-14%,.,13,.,.
COCCCN1C(=O)C(O)=C(C(=O)c2ccco2)[C@H]1c1ccc(Br)cc1,.,.,-1%,.,.,.
C=CCN1CC[C@]23c4c5ccc(O)c4O[C@H]2/C(=N/NC(=O)c2ccccc2)CC[C@@]3(O)[C@H]1C5,i,-8%,0.089µM*!,-64*,-3%,?
O=C(Nc1cccc(-c2cnc3ccccc3n2)c1)c1cccc(NC(=O)c2ccco2)c1,.,.,12µM*,133,10µM*,?
c1ccc(CNc2nc(NCc3ccccc3)c3sccc3n2)cc1,-6%,-29%,.,-80*,.,.
C/C(=N\NC(=S)NC1CCCCC1)c1ccc(Cl)c(Cl)c1,.,.,.,-14,-1%,.
COC(=O)c1ccc(-n2c(C)cc(C(=O)CSc3cccc[n+]3[O-])c2C)cc1,.,.,.,?,-13%,.
COCCNc1nc(-c2cc(-c3ccccc3)on2)cc(C(C)C)n1,-7%,-15%,.,-63*,10µM*,.
CC(=O)Nc1nc(COc2ccccc2)cs1,-13%,-11%,4%,100,16%,0%
Cc1ccc2oc(-c3cccc(N)c3)nc2c1,-22%,-16%,13µM*,155,-11%,?
COc1cc(NC(=O)CCc2c(C)nn(-c3ccc4nnc(C)n4n3)c2C)cc(OC)c1OC,6%,4%,.,?,.,?
Cc1ccc(Cn2ncc3c(N4CCN(Cc5ccc(Cl)cc5)CC4)ncnc32)cc1,-27%,-18%,2.8µM*,-82*,4.5µM*,?
Cc1csc(Nc2cccc3ccccc23)n1,-16%,-2%,?,-28,-4%,4%
CC1(C(=O)NCc2ccccc2)Cc2c(-c3ccc4c(c3)OCO4)ccnc2O1 (stereo unspecified),i,-19%,.,-81*,.,.
CC(=O)N1c2ccc(S(=O)(=O)NCC3CCC(C(=O)Nc4cc(C)cc(C)c4)CC3)cc2CC1C (stereo unspecified),?,-26%,.,-22,.,?
O=C(Nc1ccc(N2CCOCC2)cc1)c1ccc(Cl)c(S(=O)(=O)N2CCCC2)c1,.,.,.,?,6.3µM*,.
NC(=O)N/N=C1\CCS(=O)(=O)c2ccc(F)cc21,-11%,-6%,17%,-37,6%,?
COc1ccc(Cl)cc1C(=O)Nc1ccc(S(=O)(=O)N2CCCC2)cc1,-8%,-7%,13%,-102*,11%,-2%
C[C@H]1O[C@@H](OC2CC[C@]3(C=O)[C@H]4CC[C@]5(C)[C@@H](C6=CC(=O)OC6)CC[C@]5(O)[C@@H]4CC[C@]3(O)C2)CC2OC(C)(C)OC21 (stereo partly specified),?,0.28µM*,.,-97*,1µM*,.
N/C(=N\OC(=O)c1cc([N+](=O)[O-])ccc1Cl)c1ccccn1,-9%,-11%,?,31,11µM*,?
CCN(C(=O)Cn1nc(Cc2cccnc2)c2ccccc2c1=O)c1ccccc1F,-18%,-4%,5%[46.1 µM],?,.,-2%[46.1 µM]
O=C1CC(Sc2nnnn2-c2ccccc2)C(=O)N1c1cccc(Cl)c1 (stereo unspecified),.,-1%,?,-62*,?,?
C=CCC[C@@H](CCCCC)OC(=O)/C=C/[C@H](O)[C@@H](O)C[C@H](O)CC=C,6%,-11%,.,-23,.,.
SMILES,Vaccinia mCherry,VACV Venus inh,Marburg entry inh,HCMV antiviral,HCV inhibitor,LASV entry inh
CC1=CC[C@@H](COc2ccccc2)O[C@@]2(C1)C(=O)N(Cc1ccc(Br)cc1)c1cccc(Br)c12,.,.,46%[14.2 µM],.,.,.
C[C@@H]1[C@@H](c2ccccc2)c2cc3ccccc3nc2-c2nc3ccccc3cc2[C@H]1C(=O)N1CCCC1,.,.,25%[14.2 µM],.,.,?
Cc1ccccc1CCNCc1c(C(=O)O)c(C)n(Cc2c(F)cccc2Cl)c1C,0%,-5%,10%[46.1 µM],5,.,3%[46.1 µM]
COc1ccc(CCNc2cc(C)nc3c(-c4ccccc4)c(C)nn23)cc1OC,-9%,-15%,-36%,-18,11µM*,1%
CC(=O)Nc1ccc2cc3ccc(NC(C)=O)cc3nc2c1,.,.,.,-98*,-4%,.
O=C(CSc1nc2c(sc3ccccc32)c(=O)n1-c1ccccc1)NCc1ccco1,.,.,?,-81*,0%,?
Cc1ccnc(SC2CC(=O)N(c3ccc(Cl)cc3)C2=O)n1 (stereo unspecified),.,.,.,0,7%,.
O=C(Nc1ccc(N2CCN(c3ccc(C(F)(F)F)cn3)CC2)nc1)c1cccs1,-6%[7.34 µM],-10%[7.34 µM],-9%[46.1 µM],?,9%,-22%
O=C(CCl)Nc1cccc(-c2cnc3ccccc3n2)c1,11µM*,?,?,-98*,?,?
Cc1cccc(C(C)C)c1NC(=O)c1ccc2c(c1)CCCN2S(C)(=O)=O,-11%,2%,-13%[46.1 µM],1,.,14%[46.1 µM]
Cc1cc(C(F)(F)F)cc(NNC(=O)NC(=O)c2c(F)cccc2Cl)n1,?,0%,7.1µM*,?,-15%,?
COC(=O)c1ccccc1NC(=O)CSc1nc(C)cc(C)n1,-22%,-9%,5%[46.1 µM],-35,3%,-5%[46.1 µM]
Cc1nc(SC2CC(=O)N(c3ccccc3)C2=O)n[nH]1 (stereo unspecified),i,14%,0%[46.1 µM],-60*,11%,1%
CCOc1ccc(NC(=O)c2nnn(CC(=O)Nc3ccccc3OCC)c2N)cc1,-28%,-15%,0%,13,11µM*,1%
COCCNC(=O)CSc1nc2cc3c(cc2c(=O)n1Cc1ccc(C(=O)NCCc2ccc(OC)c(OC)c2)cc1)OCO3,-16%,-18%,.,68,.,14%[46.1 µM]
CCCOc1ccc(C(=O)NC(=S)NCc2cccnc2)cc1,-16%,-22%,0%,-65*,?,-17%
Cc1ccc(-c2ocnc2C(=O)Nc2ccccc2NC(=O)c2ccccn2)cc1,-20%,-12%,?,?,?,-20%
CC(=O)OC[C@H]1O[C@H](CCON=C(C)CCC(=O)OC[C@H]2O[C@H](C#Cc3ccccc3)C=C[C@H]2Oc2ccc(C)cc2)C=C[C@H]1OC(C)=O,.,.,21%[14.2 µM],.,.,.
COCC(=O)Nc1cc(C(=O)N2CCCC(C(N)=O)C2)cc2nc(-c3ccccc3)n(C)c12 (stereo unspecified),-14%,-6%,.,.,.,.
C/C(=N\Nc1nc2ccccc2[nH]1)c1ccc(C)o1,-15%,-5%,?,89,7%,12%
COC(=O)C[C@@H]1O[C@H]1[C@H](C)[C@@H](OC)C(C)C,.,.,-15%[14.2 µM],.,.,.
